Results as given in PubChem BioAssay (Tox21).
Records with an inconclusive call do not appear. Calls of active or inactive are those of the source. Unless noted, calls come from the whole dose curve; as a rule, active = well fitted curve in the direction sought with a large enough effect in the repeat runs; inconclusive = weak or mixed curves; inactive = no such curve, though single readings can be large; an effect the other way counts as inactive or inconclusive.

How the values were obtained:
[1] = qHTS assay to identify aromatase inhibitors - cell viability counter screen (AID 743084);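 note: cells stimulated with testosterone during compound exposure; nearly all actives have a fitted effect of over 55% in size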
[2] = target: Aryl hydrocarbon receptor (Homo sapiens) (UniProt P35869); experiment: qHTS assay to identify small molecule that activate the aryl hydrocarbon receptor (AhR) signaling pathway (AID 743085);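 note: HG2L7.5c1 human HepG2 liver cells with stably integrated DRE-driven firefly reporter; series mostly up to about 70 µM; nearly all actives have a fitted effect of over 15% in size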
How it was run: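 Steps: seed HepG2-AhR-luc cells; allow 5 h at 37C; pin-transfer test compound or vehicle; incubate 24 h at 37C; add viability dye (30 min, 37C) and read fluorescence; add luciferase substrate (30 min, RT) and read luminescence.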

[3] = qHTS assay to identify small molecule that activate the aryl hydrocarbon receptor (AhR) signaling pathway - cell viability counter screen (AID 743086);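 note: HepG2 liver cells carrying the AhR DRE luciferase reporter; series mostly up to about 70 µM; nearly all actives have a fitted effect of over 45% in size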
How it was run: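 Cytotoxicity counter screen: CellTiter-Fluor signal (30 min, 37 C) in 4000 HepG2 cells/well carrying the DRE-luciferase reporter, following 24 h compound exposure at 37 C.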

[4] = target: Peroxisome proliferator-activated receptor gamma (Homo sapiens) (UniProt P37231); experiment: qHTS assay to identify small molecule agonists of the peroxisome proliferator-activated receptor gamma (PPARg) signaling pathway (AID 743094; active = well fitted activation curve with a large enough effect in the signal ratio in the repeat runs, not every such curve was filed as active; the % refers to the signal ratio)
How it was run: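 Beta-lactamase FRET fluorescence was the read-out after a 1 h room-temperature substrate step, following 17 h compound treatment at 37C of HEK293H cells expressing a UAS-driven bla reporter responsive to PPARg.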

[5] = target: Peroxisome proliferator-activated receptor gamma (Homo sapiens) (UniProt P37231); experiment: qHTS assay to identify small molecule antagonists of the peroxisome proliferator-activated receptor gamma (PPARg) signaling pathway (AID 743191; calls by dose curve; note: series mostly up to about 63 µM; nearly all actives have a fitted effect of over 30% in size)
How it was run: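 Beta-lactamase reporter under UAS control in HEK293H PPARg-bla cells; compound treatment 17 h at 37C. Read-out: fluorescence intensity after 1 h room-temperature incubation with LiveBLAzer B/G FRET substrate.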

[6] = qHTS assay to identify small molecule antagonists of the peroxisome proliferator-activated receptor gamma (PPARg) signaling pathway - cell viability counter screen (AID 743194); note: nearly all actives have a fitted effect of over 55% in size
How it was run: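 Viability was measured as CellTiter-Glo luminescence in GeneBLAzer PPARg UAS-bla HEK293H cells. These cells had been exposed 17 h at 37 C to compounds together with rosiglitazone at 50 nM final, with the beta-lactamase readout taken in the same wells.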

[7] = qHTS assay for small molecule agonists of the antioxidant response element (ARE) signaling pathway (AID 743202; active = well fitted activation curve with a large enough effect in the signal ratio in the repeat runs, not every such curve was filed as active; the % refers to the signal ratio)
How it was run: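 Quantitative high-throughput format in HepG2 cells bearing an integrated ARE-beta-lactamase reporter. Compound exposure lasted 16 h at 37 C, and fluorescence was read 2 h after adding LiveBLAzer B/G substrate at room temperature.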

[8] = qHTS assay for small molecule agonists of the antioxidant response element (ARE) signaling pathway - cell viability counter screen (AID 743203; calls by dose curve; note: nearly all actives have a fitted effect of over 55% in size)
How it was run: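 HepG2 cells carrying ARE-driven beta-lactamase; 2,000 cells/well; 5 hrs plating; compound pinned from DMSO; 16 hrs 37C/5% CO2; CellTiter-Glo added; 30 min RT; luminescence.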

[9] = qHTS assay for small molecule activators of the heat shock response signaling pathway - cell viability counter screen (AID 743209); note: nearly all actives have a fitted effect of over 50% in size
How it was run: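 Luminescence from CellTiter-Glo, added after the beta-lactamase FRET read, gave the viability signal. Cells were HSE-bla HeLa treated with DMSO-dissolved compounds for 5 h at 37 C following overnight plating.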

[10] = qHTS assay for small molecule activators of the heat shock response signaling pathway (AID 743210; active = well fitted activation curve with a large enough effect in the signal ratio in the repeat runs, with a control signal flat, not every such curve was filed as active; the % refers to the signal ratio;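 note: HeLa cells with beta-lactamase reporter driven by heat shock elements; series mostly up to about 63 µM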)
How it was run: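 HeLa HSE-bla cells, overnight plating; cpd in DMSO 5 h, 37 C; LiveBLAzer B/G FRET substrate 2.5 h RT; fluorescence intensity read.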

[11] = qHTS assay to identify small molecule agonists of the peroxisome proliferator-activated receptor delta (PPARd) signaling pathway - cell viability counter screen (AID 743211); note: nearly all actives have a fitted effect of over 55% in size
How it was run: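 Viability of GeneBLAzer PPARd UAS-bla HEK293H cells was assessed after 17 h compound incubation at 37C, using CellTiter-Glo reagent added after the reporter read and luminescence recorded 30 min later.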

[12] = target: Peroxisome proliferator-activated receptor delta (Homo sapiens) (UniProt Q03181); experiment: qHTS assay to identify small molecule agonists of the peroxisome proliferator-activated receptor delta (PPARd) signaling pathway (AID 743212; calls by dose curve)
How it was run: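 HEK293H PPARd-bla cells; 5 h preincubation 37 C/5% CO2; compound (DMSO) 37 C; LiveBLAzer B/G FRET substrate 2 h RT; fluorescence intensity.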

[13] = qHTS assay to identify small molecule antagonists of the peroxisome proliferator-activated receptor delta (PPARd) signaling pathway - cell viability counter screen (AID 743213); note: nearly all actives have a fitted effect of over 50% in size
How it was run: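 Luminescence from CellTiter-Glo, added after the bla read and incubated 30 min at room temperature, gives viability of HEK293H PPARd-bla cells exposed to compounds for 17 h at 37 C with 300 nM L165041.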

[14] = target: Peroxisome proliferator-activated receptor delta (Homo sapiens) (UniProt Q03181); experiment: qHTS assay to identify small molecule antagonists of the peroxisome proliferator-activated receptor delta (PPARd) signaling pathway (AID 743215; active = well fitted inhibition curve with a large enough effect in the signal ratio in the repeat runs, not every such curve was filed as active; the % refers to the signal ratio;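 note: cells stimulated with agonist L165041 at 300 nM final during compound exposure; series mostly up to about 62 µM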)
How it was run: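 Read-out is beta-lactamase FRET fluorescence, measured 2 h after substrate addition at room temperature. Beforehand, UAS-bla HEK293H cells carrying the PPARd reporter were exposed to compounds with L165041 at 300 nM final for 17 h at 37 C.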

[15] = target: Bile acid receptor (Homo sapiens) (UniProt Q96RI1); experiment: qHTS assay to identify small molecule antagonists of the farnesoid-X-receptor (FXR) signaling pathway (AID 743217; active = well fitted inhibition curve with a large enough effect in the signal ratio in the repeat runs, not every such curve was filed as active; the % refers to the signal ratio)
How it was run: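 HEK 293T FXR-UAS-bla, 5000 cells/well; compound + CDCA 50 uM final; 16 h, 37 °C; B/G FRET substrate 2 h RT; fluorescence.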

[16] = qHTS assay to identify small molecule agonists of the farnesoid-X-receptor (FXR) signaling pathway - cell viability counter screen (AID 743218); note: nearly all actives have a fitted effect of over 45% in size
How it was run: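 HEK 293T FXR-bla cells; 5 h pre-incubation, 16 h compound exposure at 37 C; LiveBLAzer substrate 2 h RT, then CellTiter-Glo 30 min RT, luminescence.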

[17] = target: Bile acid receptor (Homo sapiens) (UniProt Q96RI1); experiment: qHTS assay to identify small molecule agonists of the farnesoid-X-receptor (FXR) signaling pathway (AID 743220; active = well fitted activation curve with a large enough effect in the signal ratio in the repeat runs, not every such curve was filed as active; the % refers to the signal ratio)
How it was run: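 Beta-lactamase reporter under UAS control in GeneBLAzer FXR HEK 293T cells (5000/well) measured with LiveBLAzer FRET substrate after 2 h at room temperature. Compound exposure lasted 16 h at 37C.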

[18] = qHTS assay to identify small molecule antagonists of the farnesoid-X-receptor (FXR) signaling pathway - cell viability counter screen (AID 743221; active = well fitted cell-killing curve with a large enough effect in the repeat runs, not every such curve was filed as active; note: nearly all actives have a fitted effect of over 50% in size)
How it was run: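 Quantitative HTS of the Tox21 10K library run in parallel with the beta-lactamase reporter read. HEK 293T cells carrying a UAS-driven bla reporter got compound and 50 uM CDCA (final) for 16 h; ATP-based luminescence followed.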

[19] = target: Vitamin D3 receptor (Homo sapiens) (UniProt P11473); experiment: qHTS assay to identify small molecule agonists of the vitamin D receptor (VDR) signaling pathway (AID 743222; calls by dose curve)
How it was run: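 VDR-bla cells, 2,000/well; 4 h preincubation 37C; cpd (DMSO) 16 h; LiveBLAzer B/G substrate 2 h RT; fluorescence intensity read.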

[20] = target: Vitamin D3 receptor (Homo sapiens) (UniProt P11473); experiment: qHTS assay to identify small molecule antagonists of the vitamin D receptor (VDR) signaling pathway (AID 743223; active = well fitted inhibition curve with a large enough effect in the signal ratio in the repeat runs, not every such curve was filed as active; the % refers to the signal ratio)
How it was run: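 Fluorescence from LiveBLAzer B/G FRET substrate, read after 2 h at room temperature, reflects beta-lactamase reporter activity in VDR-bla cells treated 16 h at 37C with compounds and agonist 1alpha,25-dihydroxyvitamin D3 (3 nM final).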

Measured: Potency

Chain of Vitamin D3 receptor (Homo sapiens) (P11473 whole entry, looked up): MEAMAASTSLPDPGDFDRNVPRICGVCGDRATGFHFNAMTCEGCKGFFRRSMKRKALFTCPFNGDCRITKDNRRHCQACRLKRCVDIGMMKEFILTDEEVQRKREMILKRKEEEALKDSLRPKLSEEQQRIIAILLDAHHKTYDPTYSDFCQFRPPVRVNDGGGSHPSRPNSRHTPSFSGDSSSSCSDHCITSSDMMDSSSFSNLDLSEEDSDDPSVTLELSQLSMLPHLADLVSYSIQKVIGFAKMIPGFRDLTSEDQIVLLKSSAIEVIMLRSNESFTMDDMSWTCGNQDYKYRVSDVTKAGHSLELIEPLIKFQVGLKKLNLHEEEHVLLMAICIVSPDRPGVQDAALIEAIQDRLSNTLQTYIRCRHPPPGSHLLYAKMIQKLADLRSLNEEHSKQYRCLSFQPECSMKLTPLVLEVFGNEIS
Chain of Bile acid receptor (Homo sapiens) (Q96RI1 whole entry, looked up): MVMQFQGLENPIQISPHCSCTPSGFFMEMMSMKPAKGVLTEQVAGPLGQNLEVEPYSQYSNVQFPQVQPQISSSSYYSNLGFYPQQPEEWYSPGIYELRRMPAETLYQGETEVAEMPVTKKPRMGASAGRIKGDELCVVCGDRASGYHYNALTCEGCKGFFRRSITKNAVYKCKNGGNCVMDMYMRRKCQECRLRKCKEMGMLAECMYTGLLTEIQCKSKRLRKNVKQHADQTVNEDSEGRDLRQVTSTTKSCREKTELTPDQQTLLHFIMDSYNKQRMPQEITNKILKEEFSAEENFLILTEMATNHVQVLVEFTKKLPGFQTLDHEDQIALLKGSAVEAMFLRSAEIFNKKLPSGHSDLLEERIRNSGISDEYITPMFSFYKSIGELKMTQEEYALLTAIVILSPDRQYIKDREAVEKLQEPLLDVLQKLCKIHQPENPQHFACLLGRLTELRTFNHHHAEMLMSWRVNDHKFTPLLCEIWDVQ
Chain of Aryl hydrocarbon receptor (Homo sapiens) (P35869 whole entry, looked up): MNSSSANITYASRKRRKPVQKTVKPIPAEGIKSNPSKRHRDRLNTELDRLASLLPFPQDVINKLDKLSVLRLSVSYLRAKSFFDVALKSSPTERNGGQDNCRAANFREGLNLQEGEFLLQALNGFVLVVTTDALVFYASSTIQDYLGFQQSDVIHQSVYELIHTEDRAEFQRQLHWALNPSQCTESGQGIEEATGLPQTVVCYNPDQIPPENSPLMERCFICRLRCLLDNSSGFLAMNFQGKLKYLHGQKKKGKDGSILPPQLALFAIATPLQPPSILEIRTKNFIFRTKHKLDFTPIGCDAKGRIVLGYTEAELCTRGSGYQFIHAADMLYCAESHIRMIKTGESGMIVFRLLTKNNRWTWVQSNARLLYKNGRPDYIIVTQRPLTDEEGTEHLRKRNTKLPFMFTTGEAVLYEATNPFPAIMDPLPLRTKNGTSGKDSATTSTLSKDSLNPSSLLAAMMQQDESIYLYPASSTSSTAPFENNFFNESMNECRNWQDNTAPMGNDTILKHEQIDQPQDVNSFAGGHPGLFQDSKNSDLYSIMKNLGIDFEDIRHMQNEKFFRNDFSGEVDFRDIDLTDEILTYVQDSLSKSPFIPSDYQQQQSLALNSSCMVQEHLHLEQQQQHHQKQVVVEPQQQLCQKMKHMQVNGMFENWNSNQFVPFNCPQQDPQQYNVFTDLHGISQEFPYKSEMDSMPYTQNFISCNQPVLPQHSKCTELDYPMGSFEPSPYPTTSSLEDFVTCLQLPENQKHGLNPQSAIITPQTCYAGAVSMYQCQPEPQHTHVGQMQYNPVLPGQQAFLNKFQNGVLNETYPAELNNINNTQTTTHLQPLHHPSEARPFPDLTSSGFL
Chain of Peroxisome proliferator-activated receptor delta (Homo sapiens) (Q03181 whole entry, looked up): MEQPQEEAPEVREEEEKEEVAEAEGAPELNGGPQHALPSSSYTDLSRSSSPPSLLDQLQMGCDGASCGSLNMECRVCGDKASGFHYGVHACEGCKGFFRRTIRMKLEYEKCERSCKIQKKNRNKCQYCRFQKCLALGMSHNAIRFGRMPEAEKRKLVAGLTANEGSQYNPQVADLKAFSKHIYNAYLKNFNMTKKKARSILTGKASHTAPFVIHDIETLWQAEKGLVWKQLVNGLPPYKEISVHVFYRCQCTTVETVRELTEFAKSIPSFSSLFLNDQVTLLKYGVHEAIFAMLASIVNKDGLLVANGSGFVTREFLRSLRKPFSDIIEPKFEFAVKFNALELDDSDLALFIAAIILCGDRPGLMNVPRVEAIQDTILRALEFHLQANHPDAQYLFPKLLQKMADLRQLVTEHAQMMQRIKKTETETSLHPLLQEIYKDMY
Chain of Peroxisome proliferator-activated receptor gamma (Homo sapiens) (P37231 whole entry, looked up): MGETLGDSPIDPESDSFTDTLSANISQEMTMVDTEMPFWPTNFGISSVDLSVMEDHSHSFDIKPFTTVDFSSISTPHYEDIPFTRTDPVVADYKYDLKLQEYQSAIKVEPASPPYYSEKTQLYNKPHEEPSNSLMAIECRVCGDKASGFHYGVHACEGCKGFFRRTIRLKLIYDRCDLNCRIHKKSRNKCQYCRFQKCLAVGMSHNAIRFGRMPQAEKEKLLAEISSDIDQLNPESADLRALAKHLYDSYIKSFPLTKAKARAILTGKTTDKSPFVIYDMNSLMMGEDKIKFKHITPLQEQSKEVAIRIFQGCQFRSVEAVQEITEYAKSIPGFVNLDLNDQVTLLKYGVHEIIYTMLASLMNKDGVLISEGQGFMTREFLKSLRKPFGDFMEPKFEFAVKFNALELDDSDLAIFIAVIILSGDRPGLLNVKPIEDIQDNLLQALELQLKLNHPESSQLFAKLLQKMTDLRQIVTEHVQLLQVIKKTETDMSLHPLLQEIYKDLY

Cc1ccc(N)c(S(=O)(=O)O)c1
not listed: [20]
inactive: all other assays above

CCCCC(CC)COC(=O)/C=C\C(=O)OCC(CC)CCCC (stereo unspecified)
not listed: [7] | [10] | [15] | [17]
inactive: all other assays above

CCC(C)C=O (stereo unspecified)
not listed: [20]
inactive: all other assays above

CCc1ccccc1O
inactive: all assays above

Clc1ccc(Cl)c(Cl)c1Cl
inactive: all assays above

C=C1C2CCC(C2)C1(C)C (stereo unspecified)
not listed: [15] | [17]
inactive: all other assays above

c1ccc2[nH]cnc2c1
inactive: all assays above

CC(=O)Nc1ccc(C(=O)O)cc1
not listed: [12] | [14] | [15] | [17] | [19] | [20]
inactive: all other assays above
